Bioassay records from PubChem BioAssay.
miR122 inh: miR-122 suppressors via Renilla sensor increase, primary screen, cell-based, Huh7 psiCHECK-miR122, Renilla luciferase, single point | 48 h | activation, % at 12.5 µM | 340,000 tested, 0.14% active | AID 623901, 2012;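 active = mean activation of 30% or more, with every replicate also reaching 30%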;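 also: higher luciferase signal means stronger suppression of miR-122 activity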
Numbers stand for hits. Shown is part of a subset that was picked to be rich in hits.

Screening Cc1ccc(C(=O)Nc2ccc(Cl)cc2C(=O)c2ccccc2)cc1 returned miR122 inh inactive.
`C[C@@H]1O[C@@H](O[C@H]2C[C@@H](O)[C@]3(CO)[C@H]4[C@H](O)C[C@]5(C)[C@@H](C6COC(=O)C6)CC[C@]5(O)[C@@H]4CC[C@]3(O)C2)[C@H](O)[C@H](O)[C@H]1O` (stereo partly drawn) gave miR122 inh inactive.
`O=P(Nc1ccccc1)(Nc1ccccc1)Oc1ccc(Cl)cc1` gave miR122 inh inactive.
Screening COc1ccc(-c2ccc3c(c2)CN(C(=S)NCCc2ccccc2)Cc2cnnn2-3)cc1 returned miR122 inh inactive.
CC(=O)OC1(Cc2ccccc2)CN2CCC1c1ccccc12 (stereo not drawn) was read as miR122 inh 35.9.
O=C1NC(=O)N(CCC2=CCCCC2)C(=O)/C1=C\c1cccs1 was read as miR122 inh 32.7.
